# The source made the active and inactive calls. Calls follow the shape of the dose curve; as a rule, active = well fitted cell-killing curve with a large enough effect; inconclusive = small, poorly fitted or top-dose-only effect; inactive = flat fitted curve, though single readings scatter.
# Assay: Cell Viability - LYMP1-003 - Assay at 24 hr (AID 963);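 as to viability change, negative = cytotoxic: plate controls were DMSO only for no effect and tetraoctylammonium bromide positive control for full effect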
# Settings: LYMP1-003 lymphoblastoid cell viability; series mostly up to 92.2 µM; viability change, negative = cytotoxic: at the top concentration
# Source text: NIH Chemical Genomics Center [NCGC]
# NIH Molecular Libraries Screening Centers Network [MLSCN]
# National Institutes of Environmental Health Sciences [NIEHS]
# National Toxicology Program [NTP]
# We have developed a 1536-well cell-based assay for quantitative high throughput screening (qHTS) against a number of cell lines to determine in vitro cytotoxicity of small molecules. This particular assay uses a human lymphoblastoid cell line (LYMP1-003) purchased from Coriell Institute for Medical Research.
# NCGC Assay Protocol Summary:
# The CellTiter-Glo luminescent cell viability assay (Promega) is a homogeneous method to measure the number of viable cells in culture. The end point readout of this assay is based on quantitation of intracellular ATP, an indicator of metabolic activity, using the luciferase reaction. Luciferase catalyzes the oxidation of beetle Luciferin to oxyluciferin and light in the presence of ATP. The luminescent signal is proportional to amount of ATP present.
# Using the CellTiter-Glo luminescent cell viability assay, the amount of cellular ATP was measured in the lymphoblastoid cell line with complete culture medium following compound treatment for 24 hours. The assay was performed in opaque white Kalypsys 1536-well plates. In the screen, tetraoctylammonium bromide was used as positive control. Library compounds were measured for their ability to cause acute toxicity in the cell line, as reflected by a decrease in intracellular ATP levels, in a concentration-dependent manner. […] AC50 values were determined from concentration-response data modeled with the standard Hill equation.
# qHTS protocol for CellTiter Glo lymphoblastoid cellular assay
# [Step] [Parameter] [Value] [Description]
# 1. Reagent; 5 uL; 2500 lymphoblastoid cells/well
# 2. Time; 5 hr; 37 C incubation
# 4. Controls; 23 nL; Tetraoctylammonium bromide 6.4pM to 92 uM
# 5. Time; 24 hr; 37 C incubation
# 6. Reagent; 5 uL; CellTiter Glo reagent
# 7. Time; 30 min; Room Temperature
# 8. Detection; Luminescence; Viewlux plate reader
# Keywords: cell viability, cytotoxicity, lymphoblastoid cell line, luminescence, NTPHTS, NTPHTS_NCGC, NIEHS, DSSTox, MLSMR, MLSCN, NIH Roadmap, qHTS, NCGC
# Potency is read from the fitted curve at half-maximal effect.
Structure (SMILES),"viability change, negative = cytotoxic",Potency
CN1CCC[C@H]1c1cccnc1,-1.42% (inactive),
CC1(C)S[C@@H]2[C@H](NC(=O)[C@H](N)c3ccccc3)C(=O)N2[C@H]1C(=O)O,-0.662% (inactive),
c1ccc2sc(SSc3nc4ccccc4s3)nc2c1,-5.54% (inactive),
NCCO,0.73% (inactive),
CN(C)c1ccc(C(=C2C=CC(=[N+](C)C)C=C2)c2ccccc2)cc1,,2 µM (active)
Nc1ccc([N+](=O)[O-])cc1O,-10.4% (inactive),
Nc1ccc(O)c([N+](=O)[O-])c1,-21.4% (inactive),
O=C(O)c1cc(O)c(O)c(O)c1,-13.6% (inactive),
CC(C)NCC(O)COc1cccc2ccccc12 (configuration not stated),-9.62% (inactive),
S=c1[nH]c2ccccc2s1,-4.46% (inactive),
CCCCCCCCCCCCCCCCCC(=O)O,-2.99% (inactive),
CN(C)c1ccc(N=NS(=O)(=O)O)cc1,-8.91% (inactive),
CCCOC(=O)c1ccc(O)cc1,,inactive
O=C(O)/C=C\C(=O)O,-0.0675% (inactive),
COc1cc(/C=C/C(=O)CC(=O)/C=C/c2ccc(O)c(OC)c2)ccc1O,,50.1 µM (active)
Nc1nc2ccc([N+](=O)[O-])cc2s1,-1.34% (inactive),
C#C[C@]1(O)CC[C@H]2[C@@H]3CCc4cc(O)ccc4[C@H]3CC[C@@]21C,-17.3% (inactive),
Nc1ccc(O)c(C(=O)O)c1,-6.34% (inactive),
CN(C)CCC(c1ccc(Cl)cc1)c1ccccn1 (configuration not stated),-7.48% (inactive),
COc1cc(CNC(=O)CCCC/C=C/C(C)C)ccc1O,-6.58% (inactive),
N=C1N=C(N)c2cc3ccccc3cc21,,50.1 µM (active)
O=c1cc(-c2ccccc2)oc2ccccc12,-7.78% (inactive),

# — PubChem BioAssay (NCATS)
